High-throughput results: PubChem, several laboratories
Shown are actives, neighbours in structure and some others; about 4% of the full set was active somewhere.
CSC inhib = blocks cancer stem cells. cancer stem cell-like cells viability, luminescence. inhibition, % at 7.5 µM. actives 1.1% (n = 300,000); in the data active = inhibition above about 75%; tested in HMLE shEcad cells
PAX8 reporter = inhibitors of PAX8 transcriptional activity in RMG-I cells. RMG-I TPO-luciferase reporter, SteadyGlo, 24 h. inhibition, % at 12.6 µM. actives 1.2% (n = 360,000). AID 652154;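 active = mean replicate inhibition at least 60% with every replicate also reaching 60%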;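 note: luciferase light reporting Pax8 driven TPO promoter activity; plate controls were median of neutral control wells for no effect and mitoxantrone controls for full effect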
Mdm2-MdmX inh = human Mdm2/MdmX binding inhibition | O15151+Q00987 | inhibition, % at 8 µM | actives 3% (n = 330,000) | SaOS-2 split-luciferase Mdm2/MdmX complementation, luminescence;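 active = inhibition of at least 50% at 8 µM in the primary screen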
Target sequence (O15151 whole entry, looked up): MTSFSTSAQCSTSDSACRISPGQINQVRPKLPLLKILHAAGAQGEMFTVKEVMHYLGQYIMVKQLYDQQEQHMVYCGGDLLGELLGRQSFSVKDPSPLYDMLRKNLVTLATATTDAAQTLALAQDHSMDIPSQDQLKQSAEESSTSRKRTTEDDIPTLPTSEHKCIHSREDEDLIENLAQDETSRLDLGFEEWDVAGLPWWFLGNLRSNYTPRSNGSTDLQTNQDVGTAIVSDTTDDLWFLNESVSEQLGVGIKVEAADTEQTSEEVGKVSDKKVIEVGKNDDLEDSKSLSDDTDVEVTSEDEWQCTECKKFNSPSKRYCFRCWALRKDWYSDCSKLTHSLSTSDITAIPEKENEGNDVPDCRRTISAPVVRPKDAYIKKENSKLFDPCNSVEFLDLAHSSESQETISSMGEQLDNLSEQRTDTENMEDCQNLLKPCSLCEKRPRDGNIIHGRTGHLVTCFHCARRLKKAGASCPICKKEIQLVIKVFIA
Target sequence (Q00987 whole entry, looked up): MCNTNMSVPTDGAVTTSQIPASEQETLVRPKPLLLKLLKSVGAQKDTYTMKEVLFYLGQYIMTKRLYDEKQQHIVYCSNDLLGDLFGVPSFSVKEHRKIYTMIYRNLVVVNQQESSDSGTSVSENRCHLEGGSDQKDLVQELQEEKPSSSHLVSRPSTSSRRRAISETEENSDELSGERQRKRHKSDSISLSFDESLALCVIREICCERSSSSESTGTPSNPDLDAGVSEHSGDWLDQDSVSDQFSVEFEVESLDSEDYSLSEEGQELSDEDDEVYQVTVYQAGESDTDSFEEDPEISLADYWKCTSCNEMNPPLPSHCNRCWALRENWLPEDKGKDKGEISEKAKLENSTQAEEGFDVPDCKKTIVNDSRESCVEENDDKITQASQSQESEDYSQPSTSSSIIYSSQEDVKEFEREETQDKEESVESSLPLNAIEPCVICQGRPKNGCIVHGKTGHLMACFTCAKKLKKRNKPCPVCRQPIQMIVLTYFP
Shn3 3UTR inh = inhibitors of Schnurri-3 3'UTR reporter in osteoblasts; inhibition, % at 12.5 µM; Clone20 osteoblast Shn3 3'UTR firefly luciferase, 24 h; actives 0.52% (n = 360,000);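 active = mean inhibition of at least 75% with every replicate also reaching 75%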;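 note: 0% = median of neutral control wells and 100% = pilot-screen positive control compound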
Beta cell apopt = beta cell apoptosis inhibition; INS-1E cytokine-induced death, ATP luminescence, 48 h; percent of positive-control rescue, neutral wells zero; protection from apoptosis, % (test concentration not listed); actives 0.8% (n = 300,000); AID 435005;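 active = Every replicate reaches about 75%, or at least half do and their mean reaches it too, limit read from the data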;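 note: 0% = cytokine-treated negative control wells and 100% = positive control rescue; higher means more ATP so stronger rescue from cytokine killing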
Gli-Sufu block = blocks Gli-Sufu signaling in a luciferase reporter; Sufu-KO-LIGHT fibroblasts, Gli luciferase reporter luminescence; inhibition, % at 5 µM; actives 0.74% (n = 340,000);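 active = inhibition above about 55%, limit read from the data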;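 note: 0% = DMSO-treated cells and 100% = wells with medium but no cells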
Numbers without * were called inactive; · = no result given.

SMILES	CSC inhib	PAX8 reporter	Mdm2-MdmX inh	Shn3 3UTR inh	Beta cell apopt	Gli-Sufu block
COc1ccc(OCCN(C)Cc2c(O)ccc3ccccc23)cc1	-4.3	62.0*	9.4	15.8	1.1	-1.1
Clc1ccc(Cn2ncc3c(N4CCCCC4)ncnc32)cc1	-3.8	·	14.0	·	0.3	3.2
COc1ccc(-c2ccc3c(c2)[C@@H]2[C@@H](CCN2C(=O)Cc2ccccn2)[C@@H](CO)N3C)cc1	·	-11.5	·	·	·	·
CCN(CC)S(=O)(=O)c1ccc(N2CCOCC2)c(NC(=O)c2cc(-c3ccccn3)nc3ccccc23)c1	·	78.1*	·	19.5	·	24.5
C[C@@H]1CCCCO[C@H](CN(C)Cc2ccc(Cl)c(Cl)c2)[C@@H](C)CN([C@@H](C)CO)C(=O)c2cc(NC(=O)NC3CCCCC3)ccc2O1	·	70.1*	·	·	·	·
C[C@H](CO)N1C[C@H](C)[C@@H](CN(C)Cc2cncnc2)Oc2cc(C#C[C@@H](C)O)ccc2S1(=O)=O	·	4.9	·	·	·	·
O=C(NC1CCC1)[C@H]1[C@H](CO)[C@H]2Cn3c(ccc(-c4cccc(F)c4)c3=O)[C@@H]1N2Cc1cocn1	·	-26.6	·	·	·	·
Cc1ccc2c(c1C)-c1c(ccc(C)c1C)C(=O)C2=O	·	93.1*	·	53.7	·	64.1*
S=c1[nH]nc(-c2ccc(Cl)cc2)n1/N=C/c1ccco1	8.9	-46.3	-6.8	12.5	-15.9	1.6
C[C@@H]1CN([C@H](C)CO)C(=O)Cc2cc(NC(=O)Nc3ccc4c(c3)OCO4)ccc2O[C@H]1CN(C)C(=O)NC1CCCCC1	·	-16.4	·	·	·	·
O=C(Nc1ccc(N2CCN(C(=O)c3ccccc3)CC2)cc1)c1ccc([N+](=O)[O-])o1	·	100.1*	·	42.2	·	13.2
Cn1cnc(S(=O)(=O)N[C@H]2C=C[C@@H](CC(=O)NCC3CC3)O[C@H]2CO)c1	·	2.5	·	·	·	·
C[C@H]1CN([C@@H](C)CO)C(=O)c2cccc(NC(=O)c3cnccn3)c2O[C@H]1CN(C)CC1CCCCC1	·	-2.1	·	·	·	·
O=C(C[n+]1cccc2ccccc21)c1ccc(NC(=O)c2ccccc2)cc1	17.0	32.1	11.1	-7.9	1.7	1.0
Cc1cccc(S(=O)(=O)N2CCCCN3[C@H](CO)[C@H](c4ccc(C#CC(C)C)cc4)[C@H]3C2)c1	·	78.2*	·	·	·	·
C[C@@H]1CCCCO[C@H](CN(C)S(=O)(=O)c2ccc(Cl)cc2)[C@H](C)CN([C@H](C)CO)C(=O)c2cc(N(C)C)ccc2O1	·	68.4*	·	·	·	·
CC(Oc1ccc(Br)cc1)c1nc2c3ccccc3nc(=S)n2[nH]1 (stereo not drawn)	14.9	-16.5	8.9	13.0	99.1*	0.4
CC(NCc1cccc(OCc2ccccc2)c1)C(O)c1ccccc1 (stereo not drawn)	8.9	4.7	19.9	6.1	0.0	0.3
O=C(Nc1ccc2oc(=O)ccc2c1)c1cc2ccccc2o1	9.6	·	-112.1	-65.2	11.6	20.2
Nc1ccccc1SCC(=O)Nc1nc(-c2ccccc2)cs1	126.6*	-20.4	-9.3	-20.4	-10.7	0.9
COc1ccc([Si](C)(C)[C@H]2[C@H](CCO)O[C@@]3(C(=O)N4c5c(cc(OC)cc53)C(C)=CC4(C)C)[C@@H]2C)cc1	·	102.2*	·	·	·	·
COc1ccc(-c2cc3nc(-c4ccccc4)cc(N4CCC(O)CC4)n3n2)cc1	·	11.5	8.7	-3.5	16.6	20.1
C[C@@H]1CN([C@@H](C)CO)S(=O)(=O)c2ccc(C#Cc3ccncc3)cc2O[C@H]1CN(C)C(=O)Nc1ccc2c(c1)OCO2	·	103.1*	·	·	·	·
COc1ccccc1/C=C/CN1CCC(n2nccc2NC(=O)CCc2ccccc2)CC1	2.0	19.4	43.4	86.3*	78.1*	43.1
CN(C[C@H]1N[C@@H](CO)[C@@H]1c1ccc(C2=CCCC2)cc1)C(=O)c1ccc(F)cc1	·	107.7*	·	·	·	·
SMILES	CSC inhib	PAX8 reporter	Mdm2-MdmX inh	Shn3 3UTR inh	Beta cell apopt	Gli-Sufu block
O=C(C[C@H]1C[C@H]2c3cc(NC(=O)C4CCC4)ccc3O[C@H]2[C@@H](CO)O1)NCc1cccnc1	·	-12.8	·	·	·	·
CCCNC(=O)Nc1ccc2c(c1)OC[C@@H](C)N(Cc1ccc(-c3ccccn3)cc1)C[C@@H](C)[C@H](OC)CN(C)C2=O	·	94.9*	·	·	·	·
COc1ccc2nc(N3CCCCC3)c(/C=C3\SC(=S)NC3=O)cc2c1	121.0*	-24.4	6.9	-20.4	18.2	6.8
COc1ccc(C(=O)N(C)c2ccccc2C(=O)NCCc2ccccc2)cc1	-11.6	28.6	39.4	2.5	89.5*	6.4
C[C@@H](CSc1ccc(Br)cc1)CN1CC[C@H](NC(=O)OCc2ccccc2)CCC1=O	91.4*	23.5	-12.3	7.7	3.4	-28.6
CC(=O)Oc1ccc(OC(C)=O)c(SCCCCCCl)c1	·	14.7	·	95.0*	·	4.7
COc1ccc(CNC(=O)C[C@H]2CC[C@H]3[C@H](COc4ccc(NC(C)=O)cc4C(=O)N3C)O2)cc1	·	-2.0	·	·	·	·
CC(C)c1ccc2c(c1)CCC1C(C)(CN)CCCC21C (stereo not drawn)	116.4*	40.9	·	29.1	63.4	8.7
Cc1ccc(NC(=O)c2cc3ccccc3o2)cc1S(=O)(=O)N(C)C	·	·	·	-9.1	·	-121.3
COc1cccc(-c2ccc([C@@H]3[C@@H](CO)N4C(=O)CN(C(=O)CN5CCOCC5)C[C@H]34)cc2)c1	·	-6.5	·	·	·	·
O=C(C[C@@H]1C=C[C@H](NC(=O)C2CC2)[C@@H](CO)O1)NCc1ccncc1	·	9.4	·	·	·	·
O=C(COC(=O)CC1CC2CCC1C2)NCc1ccc(F)cc1 (stereo not drawn)	·	1.1	17.5	-14.6	-0.5	-2.1
CCN(c1ccccc1)S(=O)(=O)c1ccc(Cl)c(NC(=O)CN(C)Cc2cccc(F)c2)c1	·	30.6	·	90.9*	·	8.9
Cn1cnc(CCNC(=O)C[C@H]2CC[C@@H]3[C@H](COC[C@H](O)CN3C(=O)Nc3ccc(C(F)(F)F)cc3)O2)c1	·	-11.5	·	·	·	·
Cc1cccc(NC(=O)C2CCN(S(=O)(=O)c3c(C)noc3/C=C/c3ccco3)CC2)n1	1.9	62.3*	22.2	29.0	-13.4	10.4
O=C(COc1ccccc1-c1ccccc1)N/N=C/c1ccc2ccccc2c1	100.5*	93.5*	·	13.5	97.1*	47.0
C[C@@H]1CN([C@H](C)CO)C(=O)c2cccc(NC(=O)Nc3ccccc3)c2O[C@@H]1CN(C)S(=O)(=O)c1ccc(Cl)cc1	·	14.3	·	·	·	·
Fc1ccc2[nH]c3c(N4CCN(c5ccccc5)CC4)ncnc3c2c1	3.5	·	44.0	88.9*	89.2*	-10.6
Cc1noc2ncc(C(=O)c3cc(F)ccc3O)cc12	8.5	·	-16.4	2.3	-0.5	5.7
CC(C)Oc1cccc(C(=O)C2CCCN(Cc3cnn(C(C)C)c3)C2)c1 (stereo not drawn)	6.2	15.4	-14.4	57.0	·	38.1
O=C(COc1ccc(Cl)cc1Cl)N/N=C/c1ccc[nH]1	79.1*	-21.4	-3.2	-20.2	-8.3	-9.1
Cc1ccc(S(=O)(=O)Nc2ccc3c(c2)C(=O)N([C@@H](C)CO)C[C@H](C)[C@@H](CN(C)Cc2ccc(C(F)(F)F)cc2)OCCCC[C@H](C)O3)cc1	·	79.8*	·	·	·	·
COCC(=O)Nc1ccc2c(c1)OC[C@@H](C)N(C(=O)NC(C)C)C[C@H](C)[C@H](OC)CN(C)C2=O	·	-20.2	·	·	·	·
